Key:
Format in all cases: functional
[1] = tested on: Plasmodium falciparum; experiment: GSK_TCMDC: Inhibition of Plasmodium falciparum 3D7 in whole red blood cells, using parasite LDH activity as an index of growth. Test compounds present at 2uM
[2] = tested on: Plasmodium falciparum; experiment: GSK_TCMDC: Inhibition of Plasmodium falciparum Dd2 in whole red blood cells, using parasite LDH activity as an index of growth. Test compounds present at 2uM
[3] = tested on: HepG2; experiment: GSK_TCMDC: Percent inhibition of human HepG2 cell line. Test compounds present at 10uM.

SMILES | Inhibition [1] | Inhibition [2] | Inhibition [3]
Cc1cccc2nc(-c3ccc(-c4cccc(CN5CC(C)OC(C)C5)c4)s3)[nH]c12.O=C(O)C(F)(F)F (stereo not given) | 98% | 79% | 6%
NC1=NC(c2ccccc2)(c2ccccc2)C(=O)N1Cc1ccc(-c2ccncc2)cc1.O=CO | 96% | 74% | 20%
O=C(NCCCCCN1CCC(c2c[nH]c3ccccc23)CC1)Nc1ccc(Br)cc1 | 91% | 0% | 24%
CCCN(Cc1nnc(-c2cccs2)o1)C(=O)CSc1nnnn1-c1cc(C)cc(C)c1 | 92% | 71% | 2%
O=C(NCc1ccc(Cl)cc1)c1ccc(C(=O)NCC2CCCN2CC2CCCCC2)cc1.O=C(O)C(F)(F)F (stereo not given) | 97% | 10% | 21%
CCCC[C@H](NC(=O)OC(C)(C)C)C(=O)Nc1ccc(Cc2ccc(NC(=O)[C@H](CCCC)NC(=O)OC(C)(C)C)cc2)cc1 | 95% | 71% | 5%
FC(F)(F)c1ccc2[nH]c(-c3ccc(-c4ccc(CNCC5CCCO5)cc4)s3)nc2c1.O=C(O)C(F)(F)F (stereo not given) | 100% | 98% | 47%
COc1ccc(CCc2ccc(-c3c(C)[nH]c(C)c(Cl)c3=O)cc2)cc1 | 98% | 97% | 0%
COc1ccc(C=Cc2cc(=N)c3ccccc3[nH]2)cc1Br | 100% | 88% | 55%
Cc1cc(Nc2nc(NCc3cccnc3)nc3ccccc23)n[nH]1 | 100% | 33% | 11%
